In PubChem BioAssay AID720504 (National Center for Advancing Translational Sciences (NCATS), 2013) one finds max response, negative = inhibition and Potency data, which are given here for 90 compounds.

Out of some 360,000 compounds screened, about 10,000 (2.8%) were called active. Another 4% or so got no clear call; they are omitted. The call rests on the fitted dose curve; in most records, active means well fitted inhibition curve with a large enough effect; inconclusive means small, poorly fitted or top-dose-only effect; inactive means flat fitted curve, though single readings scatter. The sample as a whole holds a higher share of actives than the screen did.
On the % scale 0 is the no-effect control and ±100 the full control effect; potency means the concentration at half of the fitted maximal effect.

Chain of Serine/threonine-protein kinase PLK1 (Homo sapiens) (P53350 whole entry, looked up, the tested form may be a part): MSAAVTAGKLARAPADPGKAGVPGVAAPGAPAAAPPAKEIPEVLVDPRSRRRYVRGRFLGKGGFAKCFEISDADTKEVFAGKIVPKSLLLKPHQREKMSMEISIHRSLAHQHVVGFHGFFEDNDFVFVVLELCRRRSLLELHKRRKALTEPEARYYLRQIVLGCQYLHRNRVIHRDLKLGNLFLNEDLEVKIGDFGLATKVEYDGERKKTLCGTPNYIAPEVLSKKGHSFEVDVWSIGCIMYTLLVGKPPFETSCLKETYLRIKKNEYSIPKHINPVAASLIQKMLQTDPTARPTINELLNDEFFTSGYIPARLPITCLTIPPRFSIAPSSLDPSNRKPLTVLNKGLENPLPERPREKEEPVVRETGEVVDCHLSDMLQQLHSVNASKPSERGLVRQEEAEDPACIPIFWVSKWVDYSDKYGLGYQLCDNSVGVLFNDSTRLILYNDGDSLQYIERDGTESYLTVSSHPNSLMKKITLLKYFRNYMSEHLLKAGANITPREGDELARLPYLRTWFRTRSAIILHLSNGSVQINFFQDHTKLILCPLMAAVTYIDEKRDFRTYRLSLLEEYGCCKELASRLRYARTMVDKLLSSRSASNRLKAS

This assay addresses Serine/threonine-protein kinase PLK1 (Homo sapiens) (UniProt P53350). In words: qHTS for Inhibitors of PLK1-PDB (polo-like kinase 1 - polo-box domain): Primary Screen. Further: nearly all actives have a fitted effect of over 65% in size. On max response, negative = inhibition: series mostly up to about 57 µM. As to conditions: Plk1 PBD binding of FITC phosphopeptide, fluorescence polarization. Background: In qHTS, concentration-response curves come from the screen itself.
Take `O=C(Nc1nnc([C@H]2C[C@H](O)[C@@H](CO)O2)s1)c1cccc(Cl)c1`: the max response, negative = inhibition is -11.4% (inactive). For the compound `CCOC(=O)N1CCN(CC(=O)c2c(C)[nH]c3ccccc23)CC1`, the Potency is 3.77 µM (active). `Nc1cccc(OCCCCCOc2cccc(N)c2)c1`: the max response, negative = inhibition was 1.62% (inactive). Consider `C/C(COc1ccccc1)=N\NC(=O)c1nnn(-c2nonc2N)c1-c1ccc(C)cc1`, for which the max response, negative = inhibition is -7.46% (inactive). For `CCN(CC)S(=O)(=O)c1ccc(N(C)Cc2cccc(OC)c2OC)nc1`, the max response, negative = inhibition was -1.33% (inactive). Consider `CCn1c(C(C)NC(=O)c2ccc(C)cc2)n[nH]c1=S` (stereo not given), for which the max response, negative = inhibition was -15.1% (inactive). Turning to `CCCCCCCCCCOC(=O)Cn1c(COc2ccc(C)cc2)[n+](C)c2ccccc21`, the max response, negative = inhibition is -18.7% (inactive). For the compound `Cc1c(NC(=O)CSc2cccc3cccnc23)c(=O)n(-c2ccccc2)n1C`, the Potency is 16.8 µM (active).

In the case of `O=C(C1CCN(Cc2ccc(Cl)cc2)CC1)N1CCN(Cc2ccc3c(c2)OCO3)CC1`, the max response, negative = inhibition was 2.77% (inactive). Still for that read-out and setting: in the case of `O=C(CCC1CCCN(C(=O)c2ccc(F)c(F)c2)C1)N1CCN(c2ccccn2)CC1` (stereo not given) it was -12.1% (inactive); in that of `O=C1c2ccccc2C(c2nc3ccccc3[nH]2)N1c1ccccc1` (stereo not given), 3.28% (inactive). For the compound `COc1ccc(Nc2nc(-c3cccnc3)nc3ccccc23)cn1`, the Potency was 21.2 µM (active). `CC1(C(=O)NCc2ccccc2)CSCC(=O)N1CCCn1ccnc1` (stereo not given): the max response, negative = inhibition is -0.172% (inactive). As for `O=C(CC(n1cncn1)C(Cl)(Cl)Cl)c1ccc([N+](=O)[O-])cc1` (stereo not given), the Potency is 23.8 µM (active). As to `OC(c1ccccc1)c1nc(/C=C/c2ccc(C(F)(F)F)cc2)cs1` (stereo not given), the max response, negative = inhibition is -1.28% (inactive). As to `CCOC(=O)[C@]12CCCC=C1N(CCC1=CCCCC1)C(=O)[C@H](CC(=O)NCCCCc1ccccc1)C2`, the max response, negative = inhibition was -2.05% (inactive).

As to `CC12CN(Cc3ccccc3)CC(C)(CN(Cc3ccccc3)C1)C2=NO`, the Potency is 5.32 µM (active).

As for `CCCc1nc2sc3c(c2c(=O)n1NC(=O)CCCl)CCCC3`, the max response, negative = inhibition is -16.7% (inactive). On the same count and under the same terms, in the case of `CCc1cc(C(=O)N(CC)CC(=O)Nc2c(F)cccc2F)sc1C` it was -2.84% (inactive).

As to `O=C(Nc1nccs1)C1CCCN1S(=O)(=O)c1cccc2cccnc12` (stereo not given), the Potency was 26.7 µM (active). Regarding `O=C(OCc1ccccc1)N1CCC2CC1c1ccc(-c3ccc4c(c3)OCO4)cc12` (stereo not given), the max response, negative = inhibition was 2.15% (inactive). With `Cc1nnc(SCC(=O)N2CCOCC2)[nH]c1=O`, the max response, negative = inhibition is -7.51% (inactive). Consider `COc1ccc(/C=C2/C(=O)N(c3ccccc3)N=C2C)c(OC)c1`, for which the Potency is 18.9 µM (active).

`O=C(NCCC1=CCCCC1)c1ccc(-n2cncn2)cc1`: the max response, negative = inhibition is 7.38% (inactive). The same measure, in the same setting: in the case of `O=S(=O)(NC1CC1)c1ccc(Cl)cc1` it was -11.6% (inactive); in that of `COCc1[nH]nc2c1C(C1C=CCCC1)C(C#N)=C(N)O2` (stereo not given), -8.66% (inactive). Take `Cc1cc2nc(-c3ccc(Cl)cc3)c(Cc3cccc(F)c3)n2c(C)c1Br`: the max response, negative = inhibition is -18.5% (inactive). The same measure, in the same setting: in the case of `CC1CN(C(=O)c2cccc(NS(=O)(=O)c3ccc(Br)cc3)c2)CC(C)O1` (stereo not given) it was -2.62% (inactive).

Take `COc1ccc(C(=O)N2CCC(C(=O)Nc3ccc(C)cc3)CC2)cc1`: the Potency was 3.36 µM (active). Turning to `COc1cc(C(=O)N2CCN(C3CCC(C)CC3)CC2)cc(OC)c1OC` (stereo not given), the max response, negative = inhibition is -10% (inactive). On to `O=C(c1ccc(F)cc1)N1CCC(n2nnc3ccccc32)CC1`, for which the max response, negative = inhibition is -7.84% (inactive).

For the compound `COC(=O)c1nc(NC(=O)c2ccc(F)cc2)n[nH]1`, the Potency was 15 µM (active). As to `C[C@H]1COc2cc(N3CCSCC3)ccc2S(=O)(=O)N1`, the max response, negative = inhibition is -1.34% (inactive).

With `C=CCn1c2c(c3ccccc31)CCC2`, the max response, negative = inhibition is -9.68% (inactive). As for `CC(=O)Nc1cnc(-c2ccc(O)cc2C)cn1`, the max response, negative = inhibition is -2.97% (inactive).

In the case of `Cc1cccc(-c2cnc(C(O)c3cc(C)cc(C)c3)[nH]2)c1` (stereo not given), the max response, negative = inhibition is -12% (inactive). For the compound `N#CCCN1CCN(S(=O)(=O)c2ccc(S(=O)(=O)N3CCCC3)cc2)CC1`, the max response, negative = inhibition is -6.31% (inactive).

As to `COc1ccc(C(C)(C)C)cc1NC(=O)CN(C)C1=NS(=O)(=O)c2ccccc21`, the max response, negative = inhibition is -6.05% (inactive). Turning to `Cc1ccc(CN2CC(N3CCC(Cc4ccccc4)CC3)CS2(=O)=O)cc1` (stereo not given), the max response, negative = inhibition is -6.9% (inactive). Turning to `CCCCCC(=O)N1C[C@H](O)[C@@H](n2cc(COC(=O)c3ccccc3)nn2)C[C@@H]1c1ccc(C)cc1`, the max response, negative = inhibition is -4.42% (inactive).

Consider `O=C(CSCc1ccc([N+](=O)[O-])cc1)NCCSCc1ccccc1`, for which the max response, negative = inhibition is -1.81% (inactive). Regarding `Nc1ncnc2c1ncn2[C@@H]1O[C@H](C(=O)N2CCSC2)[C@@H](O)[C@H]1O`, the max response, negative = inhibition is -1.36% (inactive). Turning to `CN(C)c1ccnc(Nc2ccc(F)cc2)c1C#N`, the max response, negative = inhibition is -0.535% (inactive). In the case of `O=C(Cc1ccc([N+](=O)[O-])cc1)NCCS(=O)(=O)N1CCN(c2ccccc2)CC1`, the max response, negative = inhibition is -7.66% (inactive).

For `CC1Cc2[nH][nH]c(=O)c2C(C2CCCC2)O1` (stereo not given), the max response, negative = inhibition was -5.58% (inactive).

On to `O=C(NCCN1CCOCC1)C1CCN(S(=O)(=O)c2ccccc2)CC1`, for which the max response, negative = inhibition was 1.1% (inactive). Still for that read-out and setting: in the case of `Cn1c(=O)[nH]c(=O)c2c1nc(N(CCO)Cc1ccccc1)n2Cc1ccccc1Cl` it was -7.01% (inactive). Take `CCc1nnc(NS(=O)(=O)c2ccc(NC(=S)NC(=O)c3cccs3)cc2)s1`: the Potency is 18.9 µM (active).

In the case of `CC(=O)N1c2ccccc2N(Cc2ccc([N+](=O)[O-])cc2)C(=O)C1(C)C`, the Potency was 29.9 µM (active). On to `N#Cc1c(N)sc2c1CCN(C(=O)OCc1ccccc1)C2`, for which the Potency was 23.8 µM (active). On to `CCCCCNC(=O)C1C(=O)Nc2ccccc2C(=O)N1C(C)(C)C` (stereo not given), for which the max response, negative = inhibition is -13.8% (inactive). With `Cc1ccc(S(=O)(=O)N2CCCCC2)cc1NC(=O)CCNC(=O)c1ccccc1Cl`, the max response, negative = inhibition was -0.377% (inactive). With `C=CCn1c(SCc2ccccc2)nc2c1c(=O)[nH]c(=O)n2C`, the Potency was 26.7 µM (active).

As for `CC(C)c1ccc(OCC(O)Cn2cnc3ccccc32)cc1` (stereo not given), the max response, negative = inhibition is -4.3% (inactive). Consider `CC(=O)c1cccc(-c2cnc3c(NC=O)cc(-c4cccc(C(=O)N(C)C)c4)cn23)c1`, for which the max response, negative = inhibition was -7.52% (inactive). On to `O=C(OCc1cn([C@H]2C[C@H](c3ccccc3)N(C(=O)c3cccs3)C[C@@H]2O)nn1)c1ccccc1`, for which the max response, negative = inhibition is -2.46% (inactive). For `Cc1cc(C(=O)CC#N)c(C)n1-c1c(C)n(C)n(-c2ccccc2)c1=O`, the Potency was 21.2 µM (active). Turning to `Cn1ncc([N+](=O)[O-])c1C(=O)Nc1cc(Cl)ccc1Cl`, the max response, negative = inhibition is -6.39% (inactive).

As for `CC1CCN(C(=O)CSc2nnc(-c3ccco3)n2N)CC1`, the max response, negative = inhibition was -0.744% (inactive). Take `Cc1ccc(C(=O)NCC(=O)NCc2cc(=O)n(C)c(=O)n2C)cc1`: the Potency was 26.7 µM (active).

Turning to `COc1ccc(S(=O)(=O)Nc2ccc(O)c(Sc3nc4ccccc4s3)c2)cc1`, the Potency was 16.8 µM (active). `COc1cc(=O)[nH]c(=O)n1C(=O)Cc1ccccc1`: the Potency is 2.99 µM (active).

For the compound `CCc1noc(C)c1C(=O)OCC(=O)c1ccc(NC(=O)CC(C)C)cc1`, the max response, negative = inhibition is -8.24% (inactive). On the same count and under the same terms, in the case of `COc1cc(/C=C/C(=O)OCC(=O)NC(=O)NCc2ccccc2)ccc1OCC#N` it was -6.76% (inactive); in that of `CCC(=O)N1CCC(C)(C(=O)Nc2cc(OC)c(OC)c(OC)c2)C1` (stereo not given), 4.76% (inactive); in that of `Cc1csc(SCC(=O)Nc2ccc(C)c(S(=O)(=O)N(C)C)c2)n1`, -2.14% (inactive).

As for `CC1(C(=O)Nc2ccc3c(c2)OCCO3)CCN1C(=O)Cc1cc(F)ccc1F` (stereo not given), the max response, negative = inhibition was 2.25% (inactive). `O=C(NN=Cc1ccc([N+](=O)[O-])cc1)C1CC1`: the max response, negative = inhibition was -0.264% (inactive). For the compound `CCOC(=O)C1(C)CCCN(C(=O)c2cccc(Cl)c2)C1` (stereo not given), the max response, negative = inhibition is -9.97% (inactive). On the same count and under the same terms, in the case of `Nc1nnc(SCC(=O)Nc2ccc3nc(SCC(=O)Nc4ccccc4)sc3c2)s1` it was 2.76% (inactive). As for `COc1ccc(NS(=O)(=O)c2ccc3oc(SCC(N)=O)nc3c2)cc1`, the max response, negative = inhibition was -0.392% (inactive).

Turning to `CC(=O)Nc1ccc(-c2ccnc3c2CC(C(=O)NC(C)C)O3)cc1` (stereo not given), the max response, negative = inhibition is -3.44% (inactive). As to `CCOC(=O)c1cc(-c2sc(NC(=O)c3ccccc3)nc2C)n(-c2ccc(Br)cc2)n1`, the max response, negative = inhibition was -6.87% (inactive). On to `Cc1c(NC(=O)COC(=O)/C=C/c2cccc(F)c2)c(=O)n(-c2ccccc2)n1C`, for which the max response, negative = inhibition was -2.07% (inactive). For the compound `Cc1ccc(-n2c(Cc3cccs3)nnc2SCC(=O)OC(C)C)cc1`, the max response, negative = inhibition was -2.98% (inactive).

Take `CN(Cc1c(F)cccc1Cl)C(=O)COC(=O)Cn1cnc2ccccc2c1=O`: the max response, negative = inhibition was -0.103% (inactive). For `COc1c(C(=O)N2CCCC2)ccc2ccccc12`, the max response, negative = inhibition was -0.934% (inactive). Turning to `Cc1ccnc(NS(=O)(=O)c2ccc(NC(=O)c3ccc(S(=O)(=O)N(C)C)cc3)cc2)n1`, the Potency was 26.7 µM (active).

`CCOC(=O)[C@]12CCCC=C1N(Cc1cccc3ccccc13)C(=O)[C@H](CC(=O)NCC13CC4CC(CC(C4)C1)C3)C2`: the max response, negative = inhibition was -3.19% (inactive). As to `Cn1c(NCc2cccnc2)nc2cc(-c3ccc(F)cc3)sc2c1=O`, the max response, negative = inhibition was -3.07% (inactive). As for `COc1ccccc1CNC(=O)c1cc(-c2cc(Cl)ccc2C)n[nH]1`, the max response, negative = inhibition was 0.345% (inactive). As for `CN1C(=O)/C(=C\c2cc(Br)cs2)c2ccccc21`, the max response, negative = inhibition was 9.61% (inactive). Regarding `Cc1cc(C)n2c(NCc3ccccc3)c(CC(C)C)nc2n1`, the max response, negative = inhibition was 4.6% (inactive). In the case of `CC(C(=O)NC1CCCC1)N(c1ccc(Oc2ccccc2)cc1)S(C)(=O)=O` (stereo not given), the max response, negative = inhibition was -1.83% (inactive).

For the compound `CC(C)c1ccc(-c2nn[nH]n2)cc1`, the max response, negative = inhibition was -8.56% (inactive). On the same count and under the same terms, in the case of `O=C(OCC(=O)N1CCCCCC1)c1cccc(Cl)c1Cl` it was -1.69% (inactive); in that of `Nc1nnn(CC(=O)N/N=C/c2ccc(O)cc2)n1`, -3.01% (inactive). As to `C[C@H]1CN([C@@H](C)CO)C(=O)CCCn2cc(nn2)CO[C@@H]1CN(C)S(=O)(=O)c1cccs1`, the max response, negative = inhibition is -15.8% (inactive). Turning to `CCc1ccccc1OCC(=O)Nc1ccc2c(c1)OCCO2`, the max response, negative = inhibition is -10.4% (inactive). With `Oc1c(C(c2ccccn2)N2CCOCC2)ccc2cccnc12` (stereo not given), the Potency was 9.47 µM (active).
